Data on 40 molecules can be found in PubChem BioAssay (EPA / NIEHS).

The source made the active and inactive calls. How the source made its calls: active means hit-call score of the fitted dose curve at least 0.9, where 1 is the maximum; inactive means score below 0.9. Peptide text beside a SMILES is read from it.

The target in the assay is Nuclear respiratory factor 1 (Homo sapiens) (UniProt Q16656). The assay can be described thus: ATG_NRF1_CIS: Attagene CIS-FACTORIAL HepG2 Assay for human Nuclear Respiratory Factor 1 (NRF1) Orphan Gene (AID 2282987). The conditions noted are these: HepG2 NRF1 cis-element reporter, Attagene multiplex; actives raise or lower the signal. As for the experimental part: ATG_CIS is a cell-based, multiplexed-readout assay that uses HepG2, a human liver cell line, with measurements taken at 24 hours after chemical dosing in a 24-well plate.ATG_NRF1_CIS is one of 52 assay component(s) measured or calculated from the ATG_CIS assay. It is designed to make measurements of mRNA induction, a form of inducible reporter, as detected with fluorescence intensity signals by Reverse transcription polymerase chain reaction (RT-PCR) and Capillary electrophoresis technology.Data from the assay component ATG_NRF1_CIS was analyzed into 1 assay endpoint. This assay endpoint, ATG_NRF1_CIS, was analyzed with bidirectional fitting relative to DMSO as the negative control and baseline of activity. Using a type of inducible reporter, measures of mRNA for gain or loss-of-signal activity can be used to understand the reporter gene at the transcription factor-level as they relate to the gene NRF1. Furthermore, this assay endpoint can be referred to as a primary readout, because this assay has produced multiple assay endpoints where this one serves a reporter gene function. To generalize the intended target to other relatable targets, this assay endpoint is annotated to the dna binding intended target family, where the subfamily is nuclear respiratory factors.
Sequence of Nuclear respiratory factor 1 (Homo sapiens) (Q16656 whole entry, looked up): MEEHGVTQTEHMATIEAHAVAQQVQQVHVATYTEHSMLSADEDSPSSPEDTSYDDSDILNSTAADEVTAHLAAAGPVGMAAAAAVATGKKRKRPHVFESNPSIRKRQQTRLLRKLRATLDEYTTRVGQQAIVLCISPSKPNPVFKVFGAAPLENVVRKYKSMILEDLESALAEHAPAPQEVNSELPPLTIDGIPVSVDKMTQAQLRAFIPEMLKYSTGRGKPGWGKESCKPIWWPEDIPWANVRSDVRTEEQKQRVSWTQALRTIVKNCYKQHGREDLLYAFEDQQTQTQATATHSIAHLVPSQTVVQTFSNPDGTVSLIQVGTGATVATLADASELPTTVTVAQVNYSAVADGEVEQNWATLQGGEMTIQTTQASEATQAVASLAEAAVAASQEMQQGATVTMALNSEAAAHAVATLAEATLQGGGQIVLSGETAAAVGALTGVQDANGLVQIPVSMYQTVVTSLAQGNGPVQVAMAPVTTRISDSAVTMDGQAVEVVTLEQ
Human liver HepG2 cells are transiently transfected with multiple reporter transcription units (MRTUs) in 6-well plates using FuGene 6 reagent (Roche; 3 ml FuGene/1 mg DNA). The MRTU constructs are regulated by a cis-regulating element (promoter). […] A major difference between the CIS and TRANS system is that in CIS activities of endogenous TFs are measured, whereas the TRANS assay evaluates changes in activities of exogenous, chimeric NR-Gal4 proteins. […] At the end of 24 hour incubation, total RNA was isolated using TriZol reagent (Invitrogen). The isolated RNA is then reverse-transcribed using oligo(dT) primer and Mo-MLV reverse transcriptase (Invitrogen) with DNAse I (Ambion) treatment for 30 min. The one-tenth of the produced cDNA was amplified by PCR using Taq DNA polymerase (Invitrogen) and two reporter sequence-specific primers. The PCR products were fluorescently labeled by primer extension with 6-arboxyfluorescein (6-FAM) 5'-labeled reporter sequence-specific primer (2 min at 95 C, 20 s at 68 C and 10 min at 72 C) and these products were digested with 5U of HpaI (New England Biolabs) for 2h at 37 C. The fragments were purified using Qiaquick PCR columns (Qiagen), analyzed on an ABI 3130xL genetic analyzer (Applied Biosystems) with peak positions identified by using a set of X-rhodamine (ROX)-labeled MapMarker1000 molecular weight standards (BioVentures). The raw capillary electrophoresis data was processed using Attagraph software (Attagene).
As to `O=S(=O)(O)c1ccc(N=Nc2c(O)ccc3ccccc23)cc1`, the call was inactive.
The same measure, in the same setting: the same measure for `O=S(=O)(O)c1ccc(Nc2nc(Nc3ccc(C=Cc4ccc(Nc5nc(Nc6ccc(S(=O)(=O)O)cc6)nc(N(CCO)CCO)n5)cc4S(=O)(=O)O)c(S(=O)(=O)O)c3)nc(N(CCO)CCO)n2)cc1`: “inactive”; for `C=C(C)C(=O)OCCCCCCCCCCCC`: “inactive”; for `CCOC(=O)[C@H](O)[C@@H](O)C(=O)OCC`: “inactive”.
With `CCCC(C)C(=O)OCC` (stereo not given), the call was inactive.
Same read-out and setting: the same measure for `COC(=O)[C@H](Cc1ccccc1)NC(=O)[C@@H](N)CC(=O)O` (H-Asp-Phe-OMe): “inactive”; for `CCCCCC1=CCCC1=O`: “inactive”; for `CCCCCCCCCC(C)=O`: “inactive”.
The same measure, in the same setting: the same measure for `C=C[C@@]1(C)CC(=O)[C@]2(O)[C@@]3(C)[C@@H](O)CCC(C)(C)[C@@H]3[C@H](O)[C@H](OC(C)=O)[C@@]2(C)O1`: “inactive”; for `CC(C)(CO)COC(=O)C(C)(C)CO`: “inactive”; for `CCC1(C)C(=O)N(Cl)C(=O)N1Cl` (stereo not given): “inactive”.
Still for that read-out and setting: the same measure for `C=C(C)C(=O)OCCOC(=O)C(=C)C`: “inactive”.
For the molecule `Nc1ncnc2nc[nH]c12`, the molecule was called inactive.
Same read-out and setting: then `CC1(C)C(=O)N(CO)C(=O)N1CO`, with “inactive”.
On the same count and under the same terms, then `Nc1ccnc(=O)[nH]1`, with “inactive”; and `COC(Cc1ccccc1)OC`, with “inactive”.
Same read-out and setting: then `CCCCCCCCCCCCc1ccc(O)cc1`, with “inactive”; and `Nc1nc(N)nc(-c2ccccc2)n1`, with “inactive”.
In the case of `CCCCCCCCCCCC(=O)N(C)CC(=O)O`, the molecule was classed as inactive.
The same measure, in the same setting: then `Oc1ccc(-c2ccccc2)c(Cl)c1`, with “inactive”; and `C=CC(=O)OCCCCCCCCCC`, with “inactive”; and `CCOc1ccc(NC(N)=O)cc1`, with “inactive”.
Regarding `CCCCOC(=O)C(C)CC` (stereo not given), the molecule was classed as inactive.
`Cn1cccc1`: the outcome was inactive.
Still for that read-out and setting: the same measure for `[Cl][Sc]([Cl])[Cl]`: “inactive”; for `CCc1cccc(C)c1N`: “inactive”; for `CC1(C)[C@@H]2CC[C@@]1(C)C(=O)C2`: “inactive”.
The same measure, in the same setting: the same measure for `C[N+](C)(C)CCCNS(=O)(=O)C(F)(F)C(F)(F)C(F)(F)C(F)(F)C(F)(F)C(F)(F)C(F)(F)C(F)(F)F`: “inactive”; for `CC(=O)CCC1=C(C)CCCC1(C)C`: “inactive”.
Same read-out and setting: the same measure for `C/C=C/C=C/CCCCCCCO`: “inactive”.
By AC50 is commonly meant the concentration at which the activity in the assay is half-maximal. On to `CCCCCCCCCCCCCCCCCCOS(=O)(=O)O`, for which the AC50 was 49.5 µM (active).
For `COc1cc(C)ccc1O`, the molecule was classed as inactive.
Same read-out and setting: then `CC1CCC(C(C)(C)S)C(=O)C1` (stereo not given), with “inactive”; and `CC=CC(=O)OCC(C)C`, with “inactive”; and `O=C(O[C@@H]1Cc2c(O)cc(O)cc2O[C@@H]1c1cc(O)c(O)c(O)c1)c1cc(O)c(O)c(O)c1`, with “inactive”.
`CC(C)CCCCCOC(=O)CS`: the result was inactive.
Turning to `CC1=CC(C)C(C=O)CC1` (stereo not given), the molecule was classed as inactive.
Same read-out and setting: then `CCCCCCCC(=O)OCC(COC(=O)CCCCCCC)OC(=O)CCCCCCC`, with “inactive”; and `CC(=O)OC/C=C(/C)CCC=C(C)C`, with “inactive”.
Still for that read-out and setting: then `O=C1CCCN1C1CCCCC1`, with “inactive”.
